A selection: hits, their analogues and other compounds. The true share with any hit is near 5%.
Vaccinia mCherry: vaccinia inhibition (mCherry reporter); AID 720579; Potency, µM (highest dose often 36.5 µM), for inactives: top-dose activity change, negative = inhibition, hits mostly inhibitors; Vaccinia virus mCherry reporter infection, fluorescence; 310,000 compounds, 0.63% hits; calls by dose curve; tested in A549 cells; also: potency is read from the fitted curve at half-maximal effect; nearly all actives have a fitted effect of over 35% in size
LmPK inh: LmPK (Leishmania mexicana) enzyme inhibition | purified LmPK, Kinase-Glo ATP luminescence, 1 h | Potency, µM (series often up to 57.5 µM), without a hit: top-dose activity change, negative = inhibition, most hits filed as inhibitors | Q27686 | AID 1721 | 290,000 compounds, 0.37% hits; also: potency is read from the fitted curve at half-maximal effect
Target sequence (Q27686 whole entry, looked up): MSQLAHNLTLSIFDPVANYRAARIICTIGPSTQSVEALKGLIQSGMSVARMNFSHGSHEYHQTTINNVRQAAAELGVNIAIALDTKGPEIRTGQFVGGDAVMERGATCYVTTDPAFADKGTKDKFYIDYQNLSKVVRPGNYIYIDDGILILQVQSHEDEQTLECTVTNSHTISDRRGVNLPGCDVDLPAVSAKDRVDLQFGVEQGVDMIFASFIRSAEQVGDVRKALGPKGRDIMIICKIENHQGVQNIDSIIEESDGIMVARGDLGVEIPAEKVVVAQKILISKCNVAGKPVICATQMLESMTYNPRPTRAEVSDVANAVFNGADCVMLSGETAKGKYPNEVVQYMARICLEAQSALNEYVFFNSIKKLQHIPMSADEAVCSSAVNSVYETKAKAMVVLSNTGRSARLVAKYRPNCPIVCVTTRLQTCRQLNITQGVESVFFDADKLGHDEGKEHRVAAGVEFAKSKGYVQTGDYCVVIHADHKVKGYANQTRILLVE
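qHTS format; LmPK 0.1 nM; substrates PEP 0.5 mM and ADP 0.1 mM. One-hour room-temperature incubation, then coupled luciferase luminescence; 0.5 nM enzyme wells mark activation.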
HCMV inh: human cytomegalovirus inhibition; 410,000 compounds, 4.5% hits; AID 1259415; HFF cells, HCMV-luciferase reporter, 72 h; stronger effect = lower value; activity change, negative = inhibition, % at 57.5 µM; in the data active = activity change below about -60%; inconclusive = no clear call, values can overlap the other calls; inactive = above about -39%
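Steps: HFFs plated, 16 h 37C; compounds added; HCMV-luciferase added to MOI 1 PFU/cell; 72 h 37C; OneGlo reagent, 5 min room temperature; luminescence read, normalized to controls.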
Tb PYK inh: blocks Trypanosoma brucei pyruvate kinase | Q57TT1 | TbPYK enzyme, Kinase-Glo Plus ATP luminescence, 45 min | Potency, µM (top dose mostly 76.8 µM), for inactives: at the highest dose activity, negative = inhibition, usual class: inhibitors | 410,000 compounds, 0.12% hits; also: potency is read from the fitted curve at half-maximal effect; nearly all actives have a fitted effect of over 50% in size
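Quantitative HTS: titrated library compounds versus trypanosomal pyruvate kinase in TEA buffer (pH 7.2) containing KCl, MgCl2, BSA and Tween-20. Reactions were initiated with ADP, 130 uM final. Kinase-Glo Plus luminescence was read after 45 min at RT.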
VACV Venus inh: inhibitors of vaccinia virus (Venus reporter). 330,000 compounds, 0.46% hits. Vaccinia virus Venus reporter expression, fluorescence. Potency, µM (series often up to 36.5 µM), inactives show top-dose activity change, negative = inhibition, usual class: inhibitors; calls by dose curve; tested in A549 cells; also: potency is read from the fitted curve at half-maximal effect; nearly all actives have a fitted effect of over 30% in size
* marks the source's active call; other numbers are inactive results; i = inactive; ? = inconclusive; nt = no result shown; + = active, no number; ! = not confirmed by another sample. Unless noted, calls follow the shape of the dose curve; as a rule, active = well fitted curve in the direction sought with a large enough effect; inconclusive = small, poorly fitted or top-dose-only effect, or another doubt; inactive = no such curve, though single readings can be large; an effect the other way counts as inactive or inconclusive. % is scaled to controls: 0 for no effect and ±100 for the full control effect.

SMILES	Vaccinia mCherry	LmPK inh	HCMV inh	Tb PYK inh	VACV Venus inh
C=COCCNC(=O)Nc1ccc(Cl)c(Cl)c1	-13.7%	4.7%	-60.2*	3.4%	-14.7%
O=[N+]([O-])c1cc([N+](=O)[O-])c(Oc2ccc(Br)cc2Br)cc1NN1CCCCC1	?	-2.4%	-9.0	0.7%	-11.8%
CC1(c2ccccc2)NC(=O)N(CC(=O)Nc2ccc(C(N)=O)cc2)C1=O (stereo unspecified)	-16.7%	-2.4%	-62.2*	0.7%	14.6%
COc1cc(-n2c(C)nc3cc(C(=O)N4CCOCC4)ccc32)cc(OC)c1OC	nt	-5.9%	-17.5	-0.2%	-18.5%
Cc1ccc(/C=C2/NC(=O)N(Cc3ccccc3F)C2=O)o1	i	2.4%	-72.3*	?	4.1%
Cc1ccc(/C=C/c2nc3ccccc3[nH]2)o1	-10.5%	15.8µM*	110.5	?	-3.3%
C=C(C)c1cccc(C(C)(C)NC(=O)Nc2nnc(C(C)C)s2)c1	nt	6.9%	-101.4*	-1.6%	nt
Cc1c(CCC(=O)NCCCn2ccnc2)c(=O)oc2c(C)c3oc4c(c3cc12)CCCC4	-21.8%	-3.4%	nt	0.4%	-18.4%
CCCCCCCCCCCC[n+]1ccc2ccccc2c1	nt	nt	nt	-9.9%	nt
O=C(CN1C(=O)COc2ccccc21)NCCCN1CCCC1	nt	-0.7%	+	-1.1%	nt
Cc1ccc(-c2csc(=S)n2CC(=O)OCC(=O)NCc2ccc(F)cc2)cc1	nt	0.1%	nt	nt	nt
CCOc1ccc(N(C)S(=O)(=O)c2csc(C(N)=O)c2)cc1	-11.9%	0.3%	26.9	0.8%	-4.9%
CCOC(=O)N1CCN(C(=O)c2ccc3c(c2)N(Cc2cc(C)ccc2C)C(=O)c2ccccc2S3=O)CC1 (stereo unspecified)	-8.7%	-3.3%	-88.5*!	1.4%	-14.0%
CCC(=O)NC(c1cc(Cl)c2cccnc2c1O)C1CC1 (stereo unspecified)	nt	nt	-95.3*	2.1%	nt
COc1cc2c(cc1OC)C(NC(=O)C(F)(F)F)C/C2=N\O (stereo unspecified)	-10.0%	1.0%	8.3	-3.5%	1.6%
Cc1ccc(NC(=O)C2CCN(S(=O)(=O)c3ccc4c(c3)NC(=O)C(C)S4)CC2)c(C)c1 (stereo unspecified)	i	11.0%	0.0	0.5%	-19.1%
NC(=O)c1cc([N+](=O)[O-])ccc1NCc1cccc([N+](=O)[O-])c1	?	nt	92.2	1.6%	-24.0%
Cc1ccc(OCC(=O)Nc2cc(NC(=O)COc3ccc(C)cc3)cc(C(=O)O)c2)cc1	nt	-3.3%	-12.1	-5.7%	nt
CCCCOc1cccc(C(=O)Nc2ccc(NC(=O)c3ccco3)cc2)c1	-28.5%	-2.0%	-77.7*	-1.8%	?
COc1ccccc1/C=C/C1(C(=O)NC2CCCC2)CC(=O)N1c1ccc(C)cc1 (stereo unspecified)	nt	4.9%	-98.4*	3.2%	nt
S=C(c1cn(CCOc2cccc3ccccc23)c2ccccc12)N1CCCC1	i	2.1%	-76.7*	-8.8%	-14.9%
CCCCNc1cccc2c1S(=O)(=O)N(CCCC)CC(COCc1ccccc1)O2 (stereo unspecified)	i	nt	-21.3	0.4%	0.0%
Cc1ccc(OCC(=O)c2cc(C)n(C)c2C)c([N+](=O)[O-])n1	i	3.7%	-71.4*	-6.4%	-11.4%
O=[N+]([O-])c1cc(-c2nnc(Nc3ccccc3)c3ccccc23)ccc1N1CCOCC1	?	4.8%	-73.8*	0.1%	?
CN1C(=O)c2ccccc2Sc2ccc(NC(=O)N3CCOCC3)cc21	-3.5%	-5.0%	32.8	-2.7%	-10.2%
SMILES	Vaccinia mCherry	LmPK inh	HCMV inh	Tb PYK inh	VACV Venus inh
O=C(NN=C1CCCC1)c1n[nH]c2c1CCCC2	nt	28.2µM*	-37.8	-10.9%	nt
COc1cc(/C=C2\CCc3ccccc3C2=O)cc(OC)c1OC	?	0.8%	-74.3*	3.2%	-25.3%
CCOc1nc(NCCc2ccc(OC)c(OC)c2)nc(N2CCN(c3ccc(OC)cc3)CC2)n1	nt	7.4%	68.9	nt	nt
O=C(NNC(=O)c1ccccc1O)c1ccc(Cl)c(S(=O)(=O)N2CCc3ccccc32)c1	?	nt	-72.4*	2.0%	?
CCc1ccc(NC(=O)C(CC)n2c(=O)c(-c3ccccc3NC(C)=O)nc3ccccc32)cc1 (stereo unspecified)	-3.6%	nt	-90.9*	-0.2%	-6.1%
O=C(Nc1cccc(Cl)c1)Nc1nnc(CSCCOc2ccc(Cl)cc2)s1	-16.3%	0.4%	-72.0*	-1.4%	?

High-throughput results: PubChem BioAssay, National Center for Advancing Translational Sciences (NCATS)
